Laboratory results reported in PubChem BioAssay AID1159580 (chemical genetic matrix, 2015).
Hit rate of the full screen: of about 5,500 compounds, about 2,000 (36%) were called active. Not shown: some 18% with an inconclusive outcome. Cut-off read from the data, not from the text of the source: active = normalized growth mostly below about 0.91 (no sharp cut-off); inconclusive = no clear call, values can overlap the other calls; inactive = mostly above about 0.92. The list shows a part of the results.

Experiment: chemical genetic growth profiling, strain panel (AID 1159580);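 note: tested at 20 µM; growth read once vehicle control cultures reached saturation at 30 °C; 1 = growth at the plate median or of vehicle wells; lower values mean less growth of the strain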
Details: growth OD

Measured: normalized growth

CCOP(=S)(OCC)SCSP(=S)(OCC)OCC
inactive: S. cerevisiae deletion strains, locus YAL013W, strain DEP1, active compounds read low 0.993 | S. cerevisiae deletion strains, locus YBR021W, strain FUR4, active compounds read low 1 | S. cerevisiae deletion strains, locus YBR229C, strain ROT2, active compounds read low 0.961 | S. cerevisiae deletion strains, locus YCL029C, strain bik1, active compounds read low 0.978 | S. cerevisiae deletion strains, locus YDL035C, strain GPR1, active compounds read low 0.956 | S. cerevisiae deletion strains, locus YDL074C, strain BRE1, active compounds read low 0.89 | S. cerevisiae deletion strains, locus YDL101C, strain DUN1, active compounds read low 0.97 | S. cerevisiae deletion strains, locus YDL134C, strain PPH21, active compounds read low 0.986 | S. cerevisiae deletion strains, locus YDL185W, strain tfp1, active compounds read low 0.957 | S. cerevisiae deletion strains, locus YDL192W, strain arf1, active compounds read low 0.979 | S. cerevisiae deletion strains, locus YDR101C, strain arx1, active compounds read low 0.989 | S. cerevisiae deletion strains, locus YDR150W, strain NUM1, active compounds read low 0.984 | S. cerevisiae deletion strains, locus YDR318W, strain mcm21, active compounds read low 0.981 | S. cerevisiae deletion strains, locus YDR388W, active compounds read low 0.994 | S. cerevisiae deletion strains, locus YDR502C, strain sam2, active compounds read low 0.99 | S. cerevisiae deletion strains, locus YEL061C, strain CIN8, active compounds read low 0.995 | S. cerevisiae deletion strains, locus YER110C, active compounds read low 0.987 | S. cerevisiae deletion strains, locus YER155C, strain BEM2, active compounds read low 1.01 | S. cerevisiae deletion strains, locus YER167W, strain BCK2, active compounds read low 0.972 | S. cerevisiae deletion strains, locus YGL078C, strain dbp3, active compounds read low 0.984 | S. cerevisiae deletion strains, locus YGL086W, strain mad1, active compounds read low 1 | S. cerevisiae deletion strains, locus YGL248W, strain PDE1, active compounds read low 0.946 | S. cerevisiae deletion strains, locus YGR078C, strain PAC10, active compounds read low 0.969 | S. cerevisiae deletion strains, locus YGR135W, strain pre9, active compounds read low 0.981 | S. cerevisiae deletion strains, locus YGR229C, strain SMI1, active compounds read low 0.908 | S. cerevisiae deletion strains, locus YGR252W, strain gcn5, active compounds read low 0.954 | S. cerevisiae deletion strains, locus YHR030C, strain SLT2, active compounds read low 1.01 | S. cerevisiae deletion strains, locus YHR079C, strain IRE1 (second series), active compounds read low 0.989 | S. cerevisiae deletion strains, locus YHR094C, strain hxt1, active compounds read low 0.999 | S. cerevisiae deletion strains, locus YHR129C, strain ARP1, active compounds read low 0.969 | S. cerevisiae deletion strains, locus YHR200W, strain rpn10, active compounds read low 0.995 | S. cerevisiae deletion strains, locus YIL066C, strain RNR3, active compounds read low 0.94 | S. cerevisiae deletion strains, locus YIL073C, strain SPO22, active compounds read low 0.907 | S. cerevisiae deletion strains, locus YIL125W, strain kgd1, active compounds read low 0.981 | S. cerevisiae deletion strains, locus YIR030C, strain dcg1, active compounds read low 0.984 | S. cerevisiae deletion strains, locus YJL095W, strain BCK1, active compounds read low 0.964 | S. cerevisiae deletion strains, locus YJL134W, strain LCB3, active compounds read low 0.988 | S. cerevisiae deletion strains, locus YJL168C, strain set2, active compounds read low 0.984 | S. cerevisiae deletion strains, locus YJL187C, strain SWE1 (second series), active compounds read low 0.984 | S. cerevisiae deletion strains, locus YJR043C, strain POL32, active compounds read low 0.984 | S. cerevisiae deletion strains, locus YJR075W, strain HOC1, active compounds read low 0.928 | S. cerevisiae deletion strains, locus YKL009W, strain mrt4, active compounds read low 0.946 | S. cerevisiae deletion strains, locus YKL068W, active compounds read low 0.993 | S. cerevisiae deletion strains, locus YKL085W, strain MDH1 (second series), active compounds read low 0.984 | S. cerevisiae deletion strains, locus YKL085W, strain MDH1, active compounds read low 0.984 | S. cerevisiae deletion strains, locus YKL190W, strain CNB1, active compounds read low 1 | S. cerevisiae deletion strains, locus YKR001C, strain vps1, active compounds read low 0.978 | S. cerevisiae deletion strains, locus YLR039C, strain RIC1, active compounds read low 0.868 | S. cerevisiae deletion strains, locus YLR058C, strain SHM2, active compounds read low 0.982 | S. cerevisiae deletion strains, locus YLR102C, strain apc9, active compounds read low 0.983 | S. cerevisiae deletion strains, locus YLR262C, strain YPT6, active compounds read low 0.829 | S. cerevisiae deletion strains, locus YLR268W, strain sec22, active compounds read low 0.981 | S. cerevisiae deletion strains, locus YLR330W, strain CHS5, active compounds read low 0.992 | S. cerevisiae deletion strains, locus YLR342W, strain FKS1 (second series), active compounds read low 0.996 | S. cerevisiae deletion strains, locus YLR371W, strain rom2, active compounds read low 0.985 | S. cerevisiae deletion strains, locus YLR418C, strain cdc73, active compounds read low 0.932 | S. cerevisiae deletion strains, locus YML016C, strain PPZ1, active compounds read low 0.988 | S. cerevisiae deletion strains, locus YML032C, strain rad52, active compounds read low 0.989 | S. cerevisiae deletion strains, locus YML124C, strain tub3, active compounds read low 0.996 | S. cerevisiae deletion strains, locus YMR078C, strain ctf18, active compounds read low 0.997 | S. cerevisiae deletion strains, locus YMR223W, strain ubp8, active compounds read low 0.98 | S. cerevisiae deletion strains, locus YMR263W, strain SAP30, active compounds read low 0.981 | S. cerevisiae deletion strains, locus YMR307W, strain GAS1, active compounds read low 0.954 | S. cerevisiae deletion strains, locus YNL067W, strain RPL9B, active compounds read low 0.971 | S. cerevisiae deletion strains, locus YNL128W, strain TEP1, active compounds read low 0.918 | S. cerevisiae deletion strains, locus YNL153C, strain GIM3, active compounds read low 0.987 | S. cerevisiae deletion strains, locus YNL233W, strain BNI4, active compounds read low 0.982 | S. cerevisiae deletion strains, locus YNL250W, strain rad50, active compounds read low 0.982 | S. cerevisiae deletion strains, locus YNL271C, strain bni1, active compounds read low 0.991 | S. cerevisiae deletion strains, locus YNL298W, strain CLA4, active compounds read low 0.979 | S. cerevisiae deletion strains, locus YNL307C, strain MCK1, active compounds read low 0.987 | S. cerevisiae deletion strains, locus YNL322C, strain KRE1, active compounds read low 0.981 | S. cerevisiae deletion strains, locus YNR052C, strain pop2, active compounds read low 0.986 | S. cerevisiae deletion strains, locus YOL006C, strain TOP1, active compounds read low 0.788 | S. cerevisiae deletion strains, locus YOL012C, strain htz1 1.08 | S. cerevisiae deletion strains, locus YOL147C, strain pex11, active compounds read low 1.01 | S. cerevisiae deletion strains, locus YOR061W, strain CKA2, active compounds read low 0.964 | S. cerevisiae deletion strains, locus YOR069W, strain VPS5, active compounds read low 0.995 | S. cerevisiae deletion strains, locus YOR136W, strain idh2, active compounds read low 0.988 | S. cerevisiae deletion strains, locus YOR144C, strain elg1, active compounds read low 0.989 | S. cerevisiae deletion strains, locus YOR184W, strain ser1, active compounds read low 0.968 | S. cerevisiae deletion strains, locus YOR316C, strain cot1, active compounds read low 0.969 | S. cerevisiae deletion strains, locus YPL055C, strain LGE1, active compounds read low 0.914 | S. cerevisiae deletion strains, locus YPL241C, strain CIN2, active compounds read low 0.989 | S. cerevisiae deletion strains, locus YPR119W, strain clb2, active compounds read low 0.993 | S. cerevisiae deletion strains, locus YPR141C, strain kar3, active compounds read low 0.949 | S. cerevisiae deletion strains, locus YPR163C, strain tif3, active compounds read low 0.994 | S. cerevisiae deletion strains, locus YPR167C, strain met16, active compounds read low 0.979 | S. cerevisiae deletion strains, strain wtn01, active compounds read low 0.981 | S. cerevisiae strains, strain wild type, active compounds read low 0.982
active: S. cerevisiae deletion strains, locus YDR162C, strain NBP2, active compounds read low 0.806
